Compounds with a hit are over-represented: about 7.9% of the library has one in this group of screens.
KB-V1 cytotox: KB-V1 MDR subline cytotoxicity; AID 1347076; KB-V1 MDR cells viability, CellTiter-Glo, 72 h; 400,000 compounds, 3.4% hits; Potency, µM (highest dose often 46.1 µM), actives largely listed as cytotoxic; note: % is set by controls: 0 for no effect and ±100 for the full control effect; nearly all actives have a fitted effect of over 60% in size
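Compound-treated KB-V1 multidrug-resistant cells, 72 h, 37 degrees C; viability by CellTiter-Glo. Fitted qHTS curves give the values.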
KB-3-1 cytotox: kills parental KB-3-1 adenocarcinoma cells | Potency, µM (top dose mostly 46.1 µM), hits mostly cytotoxic | 400,000 compounds, 1.4% hits | KB-3-1 viability, CellTiter-Glo ATP luminescence, 72 h; note: % is set by controls: 0 for no effect and ±100 for the full control effect; nearly all actives have a fitted effect of over 60% in size
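Cells are dispensed, compounds pinned in, plates held at 37 °C for 72 h, then CellTiter-Glo is added and luminescence read after 10 minutes. Cell line: parental KB-3-1 in phenol-red-free DMEM, 10% FBS.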
HT1080 IDH1KD tx: toxicity to HT-1080 IDH1 knockdown cells (counter line) | AID 686971 | HT-1080 IDH1 knockdown viability, ATP luminescence, 48 h | 360,000 compounds, 2% hits | Potency, µM (doses to about 46.1 µM), without a hit: at the top dose activity, negative = toxicity, most hits filed as cytotoxic;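 note: 0% = DMSO wells and -100% = cell-free medium wells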
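Luminescent ATP read-out (CellTiter-Glo, 10 min at room temperature) after 48 h compound exposure at 37 °C gave viability of IDH1-knockdown HT-1080 cells. Activity was normalised to DMSO and cell-free wells, then fitted as concentration-response curves.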
MCF10A rereplic: DNA re-replication induction in MCF 10a cells | MCF 10A DNA re-replication, Hoechst nuclear intensity, 48 h | 350,000 compounds, 2.9% hits | AID 624296 | Potency, µM (highest dose often 46.1 µM), for the others: at the top dose activity, positive = re-replication, most hits filed as activators; note: % of control where 0% means no effect; nearly all actives have a fitted effect of over 50% in size
SW480 rerep: induces DNA re-replication in SW480 colon adenocarcinoma cells. SW480 DNA re-replication, Hoechst DNA content imaging, 48 h. Potency, µM (doses to about 46.1 µM), for the others: top-dose re-replication activation, actives largely listed as activators. 340,000 compounds, 1.8% hits; note: % of control where 0% means no effect; nearly all actives have a fitted effect of over 55% in size
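Hoechst fluorescence of nuclei (405 nm excitation, 500-530 nm emission) measured by plate-scanning imager after 48 hr compound exposure at 37 C; re-replication scored as increased number of nuclei with elevated intensity.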
HT1080NT lethal: kills 2HG-producing HT-1080-NT fibrosarcoma cells; HT-1080-NT fibrosarcoma viability, CellTiter-Glo ATP luminescence, 48 h; Potency, µM (highest dose often 46.1 µM), for the others: at the highest dose activity, negative = less viability, most hits filed as cytotoxic; 360,000 compounds, 1.6% hits; AID 686970;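 note: NT is the 2HG producing partner of a matched IDH1 knockdown line; 0% = DMSO-treated cells and -100% = media-only wells without cells; nearly all actives have a fitted effect of over 55% in size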
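Viability by CellTiter-Glo luminescence after 48 h compound exposure at 37C of HT-1080-NT cells (750/well, RPMI, 5% FBS). % activity scaled between DMSO wells and medium-only wells, then curve-fitted and categorized by curve class.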
Starred values were filed as active, the others as inactive; i = inactive; ? = inconclusive; · = not tested or not shown; [ ] = dose if it differs, or a comment. Calls come from the whole dose curve; as a rule, active = well fitted curve in the direction sought with a large enough effect; inconclusive = small, poorly fitted or top-dose-only effect, or another doubt; inactive = no such curve, though single readings can be large; an effect the other way counts as inactive or inconclusive. Potency is the fitted concentration of half-maximal effect.

SMILES	KB-V1 cytotox	KB-3-1 cytotox	HT1080 IDH1KD tx	MCF10A rereplic	SW480 rerep	HT1080NT lethal
CCOc1ccccc1/C=N\Nc1cnn(Cc2ccccc2)c(=O)c1Cl	i	i	-23.6%	?	11.2%	-5.0%
CCCCCCc1cc2cc(S(=O)(=O)c3ccc(F)c(Cl)c3)c(=O)oc2cc1O	14.6µM*	i	?	?	2.59µM*	16.4µM*
CCCCCc1c(-c2ccc(F)cc2)ncn1CCc1ccccc1OC	11.6µM*	18.4µM*	?	·	·	?
CCOC(=O)C1CCCN(C(=O)c2cc3cc(Br)ccc3oc2=O)C1 (stereo not given)	i	i	4.5%	5.2%	6.31µM*	-10.9%
COc1ccc(-c2cc(C#N)nc(Oc3ccc(Cl)cc3)n2)cc1	i	i	-1.2%	13.2%	20.8%	6.3%
CC(=O)Nc1cccc(-c2ccnc3c2CC(C)(C(=O)NCc2cccs2)O3)c1 (stereo not given)	i	3.26µM*	1.64µM*	·	·	?
CCc1ccccc1NC(=O)CCNC(=O)Cn1ccc2ccccc2c1=O	i	i	10.8%	9.6%	-4.3%	11.0%
Nc1nnc(CC(c2ccccc2)c2ccccc2)s1	23.1µM*	i	1.1%	16.7%	-1.5%	1.9%
O=C(CNC(=O)c1ccccc1F)N/N=C/c1cc(Br)ccc1OC(=O)/C=C/c1ccco1	16.4µM*	?	4.61µM*	?	6.51µM*	-41.4%
CCOc1[nH]n(-c2ccccc2)c(=O)c1C=Nc1ccc(OC)cc1	i	i	-14.4%	-2.8%	-7.8%	-8.0%
Cc1ccc2nc(SCC(=O)N3CCCC3)nc(=O)n2c1	?	i	4.6%	3.7%	-4.7%	0.7%
O=C(CCCCCn1c(=S)[nH]c2cc3c(cc2c1=O)OCO3)N1CCN(C(=O)c2ccco2)CC1	i	i	-3.2%	-180.6%[0.0737 µM]	0.9%	-23.6%
COc1cc2oc3ccc(C#Cc4ccc(N)cc4)cc3c(=O)c2cc1OC	i	i	-6.6%	23.1µM*	0.0%	-17.9%
Fc1cccc(F)c1/C=N/Nc1ccccn1	i	i	0.7%	?	27.5%	1.2%
CN1OC[C@@H]2CN(C(=O)CCc3ccccc3)[C@H](c3cccc(Oc4ccccc4)c3)C[C@@H]21	i	i	-4.0%	7.0%	9.1%	-1.1%
Cc1ccc(C)c(N(CC(=O)N/N=C/c2ccc(-c3ccc([N+](=O)[O-])cc3)o2)S(=O)(=O)c2ccccc2)c1	i	i	-3.6%	13.6%	-2.2%	-2.6%
S=C(Nc1cc(Cl)cc(Cl)c1)NC1CCN(Cc2ccccc2)CC1	?	?	?	?	?	16.4µM*
Cc1ccc(NCc2ccc(O)c3ncccc23)cc1	i	i	-25.1%	5.1%	?	1.3%
N#Cc1cccc2c1-c1ccccc1/C2=N/NC(N)=S	?	?	20.6µM*	?	24.2%	6.51µM*
CCN(CC)C(=O)c1ccc(Nc2nnc(C)c3ccccc23)cc1	11.6µM*	i	-28.4%	-3.3%	-6.2%	-15.9%
CCN(CC)c1ccc2c(Cl)c(Br)c(=O)oc2c1	?	?	20.6µM*	?	?	18.4µM*
Cc1ccc(CNC(=O)N2CCC(CN3CCC(C)CC3)CC2)cc1	i	i	·	·	·	·
Cc1ccc(S(=O)(=O)N2CCN(C(=O)c3c(C)nn(-c4ccccc4)c3Cl)CC2)cc1	10.3µM*	i	20.0%	?	?	-1.4%
Fc1cccc(NC(=S)NCC(c2cccnc2)N2CCOCC2)c1 (stereo not given)	i	i	1.8%	-1.4%	0.2%	3.9%
